Reference: PubChem BioAssay (EPA / NIEHS)
Records with an inconclusive call do not appear. Active and inactive are the calls of the source. The calls were made as follows: active = hit-call score of the fitted dose curve at least 0.9, where 1 is the maximum; inconclusive = response in the unintended direction; inactive = score below 0.9.

What was measured:
[1] = target: human Histamine 1 Receptor (H1), HRH1 (gene 3269) (UniProt P35367); experiment: NVS_GPCR_hH1: NovaScreen (NVS) G Protein-Coupled Receptor Assay for human Histamine 1 Receptor (H1) (AID 2283268)
In short: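 Filter-based scintillation detection of radioligand binding to human H1, 1 h incubation; chemicals screened in duplicate at 25 uM, then concentration-response; signal loss relative to DMSO taken as activity.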

[2] = target: Muscarinic acetylcholine receptor M3 (Homo sapiens) (UniProt P20309); experiment: NVS_GPCR_hM3: NovaScreen (NVS) G Protein-Coupled Receptor Assay for human Muscarinic, M3 Receptor (AID 2283272)
Sequence of Muscarinic acetylcholine receptor M3 (Homo sapiens) (P20309 whole entry, looked up): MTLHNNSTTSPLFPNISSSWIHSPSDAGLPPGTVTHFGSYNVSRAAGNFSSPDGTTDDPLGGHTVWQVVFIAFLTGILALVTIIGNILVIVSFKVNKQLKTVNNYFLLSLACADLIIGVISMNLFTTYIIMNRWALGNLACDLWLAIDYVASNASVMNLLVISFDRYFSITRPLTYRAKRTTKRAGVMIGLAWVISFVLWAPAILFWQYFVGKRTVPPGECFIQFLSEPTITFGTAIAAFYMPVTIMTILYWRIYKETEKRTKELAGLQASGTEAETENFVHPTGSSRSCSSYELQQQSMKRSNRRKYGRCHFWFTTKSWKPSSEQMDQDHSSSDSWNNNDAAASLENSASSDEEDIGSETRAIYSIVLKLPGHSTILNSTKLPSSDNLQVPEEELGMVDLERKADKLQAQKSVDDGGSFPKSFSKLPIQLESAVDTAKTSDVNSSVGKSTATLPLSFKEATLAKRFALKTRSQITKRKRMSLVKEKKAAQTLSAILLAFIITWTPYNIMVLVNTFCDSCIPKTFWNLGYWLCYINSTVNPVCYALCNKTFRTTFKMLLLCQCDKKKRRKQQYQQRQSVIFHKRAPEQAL
In short: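 Radioligand displacement binding on human M3 receptor in CHO-derived membranes, 1 h incubation, filter-based scintillation counting. Primary screen in duplicate at 25 uM; actives followed up in concentration series; loss of signal versus DMSO.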

[3] = target: Muscarinic acetylcholine receptor M2 (Homo sapiens) (UniProt P08172); experiment: NVS_GPCR_hM2: NovaScreen (NVS) G Protein-Coupled Receptor Assay for human Muscarinic, M2 Receptor (AID 2283273)
Sequence of Muscarinic acetylcholine receptor M2 (Homo sapiens) (P08172 whole entry, looked up): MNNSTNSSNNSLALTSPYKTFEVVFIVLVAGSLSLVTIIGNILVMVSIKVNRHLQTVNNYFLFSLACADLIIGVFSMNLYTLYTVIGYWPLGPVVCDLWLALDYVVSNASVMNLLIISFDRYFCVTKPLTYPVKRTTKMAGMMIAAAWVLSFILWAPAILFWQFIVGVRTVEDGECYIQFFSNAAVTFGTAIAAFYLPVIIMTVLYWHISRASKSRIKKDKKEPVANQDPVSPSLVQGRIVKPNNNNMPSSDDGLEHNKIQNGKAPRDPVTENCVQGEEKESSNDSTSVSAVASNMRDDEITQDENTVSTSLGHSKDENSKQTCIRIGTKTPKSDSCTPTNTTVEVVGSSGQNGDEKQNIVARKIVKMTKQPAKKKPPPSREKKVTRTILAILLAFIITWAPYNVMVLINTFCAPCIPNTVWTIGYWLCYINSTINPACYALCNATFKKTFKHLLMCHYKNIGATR
In short: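 CHO-expressed human M2 receptor preparation, competitive displacement of a radioligand read by filter-based scintillation counting after 1 h. Single 25 uM duplicate screen, then concentration-response follow-up of actives; DMSO baseline.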

[4] = target: human Muscarinic, M4 Receptor, CHRM4 (gene 1132) (UniProt P08173); experiment: NVS_GPCR_hM4: NovaScreen (NVS) G Protein-Coupled Receptor Assay for human Muscarinic, M4 Receptor (AID 2283274)
In short: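 Filter-based scintillation counting of radioligand bound to CHO-expressed human M4 preparations after 1 h; loss of signal fitted versus DMSO. Initial duplicate testing at 25 uM, concentration-response follow-up for actives.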

[5] = target: Muscarinic acetylcholine receptor M5 (Homo sapiens) (UniProt P08912); experiment: NVS_GPCR_hM5: NovaScreen (NVS) G Protein-Coupled Receptor Assay for human Muscarinic, M5 Receptor (AID 2283275)
Sequence of Muscarinic acetylcholine receptor M5 (Homo sapiens) (P08912 whole entry, looked up): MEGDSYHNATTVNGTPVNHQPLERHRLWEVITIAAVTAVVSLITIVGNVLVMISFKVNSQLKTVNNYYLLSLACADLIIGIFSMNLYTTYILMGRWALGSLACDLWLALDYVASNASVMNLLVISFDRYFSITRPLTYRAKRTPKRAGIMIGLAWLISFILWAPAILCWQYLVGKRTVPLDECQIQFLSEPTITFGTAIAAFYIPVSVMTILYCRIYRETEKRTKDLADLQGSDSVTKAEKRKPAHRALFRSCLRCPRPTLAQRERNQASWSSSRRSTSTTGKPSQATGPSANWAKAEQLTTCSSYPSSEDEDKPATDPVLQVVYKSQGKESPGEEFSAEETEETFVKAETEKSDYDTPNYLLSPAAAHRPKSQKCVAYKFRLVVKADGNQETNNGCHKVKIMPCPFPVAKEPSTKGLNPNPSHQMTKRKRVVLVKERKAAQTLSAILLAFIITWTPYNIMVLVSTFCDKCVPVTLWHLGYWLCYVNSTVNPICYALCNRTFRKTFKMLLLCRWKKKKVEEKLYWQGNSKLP
In short: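 Chemicals passing a primary duplicate screen at 25 uM were run as singleton concentration series, maximum 50 uM. Displacement of a specific radioligand from CHO-extracted receptor was read by filter scintillation after 1 h, relative to DMSO.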

[6] = target: human Adenosine A2a Receptor (AdoRA2a), ADORA2A (gene 135) (UniProt P29274); experiment: NVS_GPCR_hAdoRA2a: NovaScreen (NVS) G Protein-Coupled Receptor Assay for human Adenosine A2a Receptor (AdoRA2a) (AID 2283256)
Sequence of human Adenosine A2a Receptor (AdoRA2a), ADORA2A (gene 135) (P29274 whole entry, looked up): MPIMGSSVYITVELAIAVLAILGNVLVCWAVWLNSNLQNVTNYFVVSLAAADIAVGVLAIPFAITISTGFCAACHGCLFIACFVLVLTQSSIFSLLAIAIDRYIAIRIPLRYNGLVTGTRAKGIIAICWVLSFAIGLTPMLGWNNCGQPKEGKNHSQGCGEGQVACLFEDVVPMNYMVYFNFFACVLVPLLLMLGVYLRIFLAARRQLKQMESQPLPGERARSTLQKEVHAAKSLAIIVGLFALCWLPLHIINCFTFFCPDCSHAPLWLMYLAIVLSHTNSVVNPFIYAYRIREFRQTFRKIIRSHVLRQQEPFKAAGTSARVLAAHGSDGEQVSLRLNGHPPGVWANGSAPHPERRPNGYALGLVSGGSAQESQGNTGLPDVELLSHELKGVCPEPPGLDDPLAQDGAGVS
In short: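 HEK293-derived receptor preparation, radioligand displacement, 1.5 h, filtration + scintillation read. Loss of bound signal scored vs DMSO. Single-point 25 uM in duplicate first, then concentration-response for actives.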

[7] = target: human Adrenergic, Beta 1 Receptor (Adrb1), ADRB1 (gene 153) (UniProt P08588); experiment: NVS_GPCR_hAdrb1: NovaScreen (NVS) G Protein-Coupled Receptor Assay for human Adrenergic, Beta 1 Receptor (Adrb1) (AID 2283258)
Sequence of human Adrenergic, Beta 1 Receptor (Adrb1), ADRB1 (gene 153) (P08588 whole entry, looked up): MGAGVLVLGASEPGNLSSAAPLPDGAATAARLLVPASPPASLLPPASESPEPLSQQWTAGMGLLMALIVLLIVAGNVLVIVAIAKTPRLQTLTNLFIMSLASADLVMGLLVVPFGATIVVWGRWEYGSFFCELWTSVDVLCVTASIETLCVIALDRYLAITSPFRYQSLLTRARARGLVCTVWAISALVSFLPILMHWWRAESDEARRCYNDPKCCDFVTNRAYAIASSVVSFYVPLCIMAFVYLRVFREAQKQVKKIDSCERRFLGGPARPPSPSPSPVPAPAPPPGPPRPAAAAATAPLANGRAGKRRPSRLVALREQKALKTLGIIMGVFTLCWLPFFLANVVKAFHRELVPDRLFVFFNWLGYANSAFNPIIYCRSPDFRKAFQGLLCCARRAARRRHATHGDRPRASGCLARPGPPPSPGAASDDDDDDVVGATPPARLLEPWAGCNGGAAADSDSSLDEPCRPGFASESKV
In short: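 Membranes/protein extracted from human neuroepithelioma cells, radioligand competition binding read by filtration and scintillation 2 h post-dose. Single 25 uM duplicate screen, then concentration-response follow-up; DMSO as negative control.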

[8] = target: Beta-2 adrenergic receptor (Homo sapiens) (UniProt P07550); experiment: NVS_GPCR_hAdrb2: NovaScreen (NVS) G Protein-Coupled Receptor Assay for human Adrenergic, Beta 2 Receptor (Adrb2) (AID 2283261)
Sequence of Beta-2 adrenergic receptor (Homo sapiens) (P07550 whole entry, looked up): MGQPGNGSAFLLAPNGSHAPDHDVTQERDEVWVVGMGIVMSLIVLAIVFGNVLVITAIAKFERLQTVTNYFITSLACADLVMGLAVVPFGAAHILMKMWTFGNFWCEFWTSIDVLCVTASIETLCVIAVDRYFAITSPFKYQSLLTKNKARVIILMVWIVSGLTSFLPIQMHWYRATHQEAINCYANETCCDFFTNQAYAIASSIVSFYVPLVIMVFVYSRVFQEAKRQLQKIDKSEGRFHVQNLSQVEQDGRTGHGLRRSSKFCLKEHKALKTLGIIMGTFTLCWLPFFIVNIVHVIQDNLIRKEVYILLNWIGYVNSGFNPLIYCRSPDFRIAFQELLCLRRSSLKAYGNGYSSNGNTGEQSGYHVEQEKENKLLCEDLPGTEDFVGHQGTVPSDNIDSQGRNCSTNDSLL
In short: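 Compounds screened in duplicate at 25 uM, then actives in concentration series. Human beta-2 receptor from CHO material, cell-free; radioligand displacement after 1 h measured by filtration and scintillation against DMSO baseline.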

[9] = target: human Dopamine Receptor D2 (DRD2), DRD2 (gene 1813) (UniProt P14416); experiment: NVS_GPCR_hDRD2s: NovaScreen (NVS) G Protein-Coupled Receptor Assay for human Dopamine Receptor D2 (DRD2) (AID 2283266)
Sequence of human Dopamine Receptor D2 (DRD2), DRD2 (gene 1813) (P14416 whole entry, looked up): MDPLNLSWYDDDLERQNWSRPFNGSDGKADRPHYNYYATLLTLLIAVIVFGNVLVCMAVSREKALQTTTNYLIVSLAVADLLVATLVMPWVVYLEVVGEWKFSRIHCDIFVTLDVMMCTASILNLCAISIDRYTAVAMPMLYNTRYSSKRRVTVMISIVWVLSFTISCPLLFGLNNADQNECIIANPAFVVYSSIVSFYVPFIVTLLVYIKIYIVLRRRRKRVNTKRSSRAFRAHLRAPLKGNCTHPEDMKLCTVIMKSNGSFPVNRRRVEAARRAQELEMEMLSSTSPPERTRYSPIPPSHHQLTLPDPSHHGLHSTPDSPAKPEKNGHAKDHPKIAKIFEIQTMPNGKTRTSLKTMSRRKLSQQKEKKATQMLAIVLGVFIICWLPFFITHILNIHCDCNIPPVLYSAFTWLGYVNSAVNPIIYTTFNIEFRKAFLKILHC
In short: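 Test compound (25 uM, duplicate in the primary screen; concentration series at follow-up) competed with radioligand for human DRD2 in CHO-derived membrane protein. Filter-based scintillation counting was done 1.5 hours after dosing, with loss of signal analysed against DMSO.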

[10] = target: D(1A) dopamine receptor (Homo sapiens) (UniProt P21728); experiment: NVS_GPCR_hDRD1: NovaScreen (NVS) G Protein-Coupled Receptor Assay for human Dopamine Receptor D1 (DRD1) (AID 2283269)
Sequence of D(1A) dopamine receptor (Homo sapiens) (P21728 whole entry, looked up): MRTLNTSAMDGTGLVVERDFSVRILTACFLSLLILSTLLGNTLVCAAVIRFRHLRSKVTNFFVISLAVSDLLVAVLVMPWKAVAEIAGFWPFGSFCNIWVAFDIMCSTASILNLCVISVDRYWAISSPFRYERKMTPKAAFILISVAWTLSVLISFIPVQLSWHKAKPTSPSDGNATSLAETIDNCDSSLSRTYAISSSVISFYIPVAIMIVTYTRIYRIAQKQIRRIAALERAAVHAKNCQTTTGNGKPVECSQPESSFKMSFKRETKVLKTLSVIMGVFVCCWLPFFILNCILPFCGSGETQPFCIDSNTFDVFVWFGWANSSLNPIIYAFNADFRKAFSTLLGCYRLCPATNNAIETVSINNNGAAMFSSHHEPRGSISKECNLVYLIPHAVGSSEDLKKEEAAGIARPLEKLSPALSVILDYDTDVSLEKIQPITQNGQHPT
In short: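 Radioligand displacement binding on membranes/protein extracted from HEK293 expressing human D1, cell-free; read 1 h after dosing by filter-based scintillation counting. Primary screen in duplicate at 25 uM, actives followed up in concentration series; signal loss versus DMSO baseline.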

[11] = target: Type-1 angiotensin II receptor (Homo sapiens) (UniProt P30556); experiment: NVS_GPCR_hAT1: NovaScreen (NVS) G Protein-Coupled Receptor Assay for human Angiotensin II receptor type 1 (AT1) (AID 2283263)
In short: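 Hits from a 25 uM duplicate screen (threshold e.g. 30% inhibition) were run in concentration-response with 50 uM top concentration. Displacement of specific radioligand from KAN-TS membrane preparations measured after 3 h by filter scintillation, DMSO as baseline.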

[12] = target: human Leukotriene B4 Receptor 1 (LTB4-BLT1), LTB4R (gene 1241) (UniProt Q15722); experiment: NVS_GPCR_hLTB4_BLT1: NovaScreen (NVS) G Protein-Coupled Receptor Assay for human Leukotriene B4 Receptor 1 (LTB4-BLT1) (AID 2283271)
Sequence of human Leukotriene B4 Receptor 1 (LTB4-BLT1), LTB4R (gene 1241) (Q15722 whole entry, looked up): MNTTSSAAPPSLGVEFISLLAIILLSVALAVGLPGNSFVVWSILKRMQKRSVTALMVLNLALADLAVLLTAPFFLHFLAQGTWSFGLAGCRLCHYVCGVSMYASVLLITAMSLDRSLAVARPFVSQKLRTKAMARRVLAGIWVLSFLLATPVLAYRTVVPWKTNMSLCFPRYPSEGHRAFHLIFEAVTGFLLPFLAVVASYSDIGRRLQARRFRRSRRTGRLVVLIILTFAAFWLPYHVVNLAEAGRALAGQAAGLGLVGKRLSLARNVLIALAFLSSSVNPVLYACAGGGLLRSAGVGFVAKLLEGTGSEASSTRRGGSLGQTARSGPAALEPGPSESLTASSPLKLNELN
In short: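 Cell-free human neutrophil receptor preparation, 1 h exposure, radioligand binding read by filter scintillation counting. Single 25 uM duplicate screen, then concentration series topping at 50 uM; binding loss scored against DMSO baseline.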

[13] = target: human Adrenergic, Beta 3 Receptor (Adrb3), ADRB3 (gene 155) (UniProt P13945); experiment: NVS_GPCR_hAdrb3: NovaScreen (NVS) G Protein-Coupled Receptor Assay for human Adrenergic, Beta 3 Receptor (Adrb3) (AID 2283262)
Sequence of human Adrenergic, Beta 3 Receptor (Adrb3), ADRB3 (gene 155) (P13945 whole entry, looked up): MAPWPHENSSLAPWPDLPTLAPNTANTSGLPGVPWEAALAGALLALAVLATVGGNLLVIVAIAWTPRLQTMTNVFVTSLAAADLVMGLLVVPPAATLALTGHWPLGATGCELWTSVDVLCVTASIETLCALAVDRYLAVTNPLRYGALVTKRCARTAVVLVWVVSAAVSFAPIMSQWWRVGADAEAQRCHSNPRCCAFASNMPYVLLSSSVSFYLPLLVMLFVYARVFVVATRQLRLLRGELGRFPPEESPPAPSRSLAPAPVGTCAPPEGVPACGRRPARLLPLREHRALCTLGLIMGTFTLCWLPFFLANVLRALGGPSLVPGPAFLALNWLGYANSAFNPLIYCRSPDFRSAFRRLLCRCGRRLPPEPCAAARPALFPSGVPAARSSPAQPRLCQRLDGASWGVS
In short: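 A cell-free filter binding assay read by scintillation counting, with displacement of a specific radioligand measured after 1 hour. The receptor source was SK-N-MC extracts (cells pretreated with isoproterenol and 8-bromo-cAMP). Compounds were first tested at 25 uM in duplicate and then in concentration series.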

[14] = target: human Dopamine Receptor D4.4 (DRD4.4), DRD4 (gene 1815) (UniProt P21917); experiment: NVS_GPCR_hDRD4.4: NovaScreen (NVS) G Protein-Coupled Receptor Assay for human Dopamine Receptor D4.4 (DRD4.4) (AID 2283264)
Sequence of human Dopamine Receptor D4.4 (DRD4.4), DRD4 (gene 1815) (P21917 whole entry, looked up): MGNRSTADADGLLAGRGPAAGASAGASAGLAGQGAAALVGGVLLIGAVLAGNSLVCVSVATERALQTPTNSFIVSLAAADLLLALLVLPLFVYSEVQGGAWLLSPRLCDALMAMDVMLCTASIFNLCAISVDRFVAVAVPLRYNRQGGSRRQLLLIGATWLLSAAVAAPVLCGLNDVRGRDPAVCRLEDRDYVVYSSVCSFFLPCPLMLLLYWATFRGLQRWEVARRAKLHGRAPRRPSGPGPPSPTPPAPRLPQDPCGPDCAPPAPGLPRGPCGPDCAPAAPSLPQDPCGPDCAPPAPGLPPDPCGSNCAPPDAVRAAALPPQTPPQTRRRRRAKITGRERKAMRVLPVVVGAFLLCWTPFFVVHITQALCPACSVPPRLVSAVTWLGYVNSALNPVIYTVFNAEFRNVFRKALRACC
In short: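 Filter-binding assay with a tritiated or iodinated ligand, cell-free receptor prepared from CHO, 1 hour. Loss of bound radioactivity versus DMSO; single 25 uM duplicate screen, then concentration-response for actives.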

[15] = target: human Neuropeptide Receptor Y1 (NPY1), NPY1R (gene 4886) (UniProt P25929); experiment: NVS_GPCR_hNPY1: NovaScreen (NVS) G Protein-Coupled Receptor Assay for human Neuropeptide Receptor Y1 (NPY1) (AID 2283276)
In short: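 Displacement of specific radioligand from NPY1 receptor of SK-N-MC origin, read by filtration and scintillation after 1 h. Compounds first tested at 25 uM in duplicate, then actives in concentration series; signal loss relative to DMSO.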

[16] = target: human Adrenergic, Alpha 2A Receptor (Adra2A), ADRA2A (gene 150) (UniProt P08913); experiment: NVS_GPCR_hAdra2A: NovaScreen (NVS) G Protein-Coupled Receptor Assay for human Adrenergic, Alpha 2A Receptor (Adra2A) (AID 2283257)
In short: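 Displacement of a specific radioligand from HT29 membrane protein was counted by filter scintillation after 1 h. Compounds were screened in duplicate at 25 uM, and actives were retested in concentration series. Fitting was positive-direction against DMSO.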

[17] = target: human Endothelin Receptor Type A (ETA), EDNRA (gene 1909) (UniProt P25101); experiment: NVS_GPCR_hETA: NovaScreen (NVS) G Protein-Coupled Receptor Assay for human Endothelin Receptor Type A (ETA) (AID 2283265)
In short: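 Binding of radioligand to membrane protein extracted from SH-SY5Y cells was read by filtration and scintillation after 3 h. Compounds were screened at 25 uM in duplicate, with hits followed up in singleton concentration series to 50 uM.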

[18] = target: Neuropeptide Y receptor type 2 (Homo sapiens) (UniProt P49146); experiment: NVS_GPCR_hNPY2: NovaScreen (NVS) G Protein-Coupled Receptor Assay for human Neuropeptide Receptor Y2 (NPY2) (AID 2283277)
In short: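 Chemicals were first tested in duplicate at 25 uM, then actives in singleton concentration series to 50 uM. Tracer binding to SK-N-MC-derived protein measured cell-free after 1 h via filter scintillation; signal loss relative to DMSO.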

Measured: AC50

c1ccc(C[n+]2cccc3ccccc32)cc1
active: [1] 13 µM | [2] 25 µM | [3] 9.2 µM | [4] 16.8 µM | [5] 11.8 µM

O=c1c(-c2ccc(O)cc2)coc2cc(O)cc(O)c12
active: [6] 6.03 µM

Cc1cc(F)ccc1-c1cc(N2CC[C@@H](O)[C@H]2CO)ncc1N(C)C(=O)C(C)(C)c1cc(C(F)(F)F)cc(C(F)(F)F)c1
active: [6] 20.4 µM | [7] 20.4 µM | [9] 7.16 µM | [10] 5.89 µM | [5] 15 µM
inactive: [8]

CC(C)(C)c1csc(-c2cc3cc(OCc4ccccc4CC(=O)O)ccc3o2)n1
inactive: [7] | [11] | [12]

CC/C(=C(/CC)c1ccc(O)cc1)c1ccc(O)cc1
active: [7] 43.5 µM | [8] 40.3 µM | [13] 13.9 µM | [9] 25 µM
inactive: [14]

O=c1[nH]sc2ccccc12
active: [11] 25 µM | [10] 6.83 µM | [15] 4.62 µM

Cc1ccc2oc(CN(Cc3ccccc3)C(=O)Nc3c(F)cc(F)cc3F)c(-c3ccc(Cl)cc3)c2c1
inactive: [12]

Cc1oc2c(NC(=O)c3c(Cl)cccc3Cl)cccc2c1C(C)(C)O
active: [12] 11.7 µM
inactive: [13]

CCCCCCCCCC(=O)O
inactive: [6]

CCCCOC(=O)CC(CC(=O)OCCCC)(OC(C)=O)C(=O)OCCCC
inactive: [13]

CCOC(=O)O[C@H](C)OC(=O)c1ccc2c(c1)cc(C(=O)NC1CCN(C(C)C)CC1)n2Cc1cc(-c2ccc(Cl)s2)on1
active: [6] 10.2 µM | [16] 6.3 µM | [7] 6.33 µM | [8] 12.9 µM | [13] 20 µM | [14] 20.9 µM | [17] 14.3 µM | [9] 3.6 µM | [1] 7.84 µM | [10] 1.75 µM | [2] 5.44 µM | [3] 3.64 µM | [4] 2.17 µM | [5] 1.79 µM | [18] 0.0551 µM
